Reference: PubChem BioAssay AID1159580 (chemical genetic matrix, 2015)
Screen size: about 5,500 compounds; about 2,000 (36%) were called active. Not shown: some 18% with an inconclusive outcome. No stated cut-off is given here; in the data, active means normalized growth mostly below about 0.91 (no sharp cut-off); inconclusive means no clear call, values can overlap the other calls; inactive means mostly above about 0.92. The list shows a part of the results.

Assay: chemical genetic growth profiling, strain panel (AID 1159580);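 further: tested at 20 µM; growth read once vehicle control cultures reached saturation at 30 °C; 1 = growth at the plate median or of vehicle wells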
Conditions: growth OD

Measured: normalized growth

C[C@@H]1CC(Cl)CC[C@H]1C(=O)OC(C)(C)C (some centres not stated)
inactive: S. cerevisiae deletion strains, locus YJR075W, strain HOC1, stronger effect = lower value 0.964 | S. cerevisiae deletion strains, locus YKL009W, strain mrt4, stronger effect = lower value 1 | S. cerevisiae deletion strains, locus YKL068W, stronger effect = lower value 0.98 | S. cerevisiae deletion strains, locus YKL085W, strain MDH1 (second series), stronger effect = lower value 0.977 | S. cerevisiae deletion strains, locus YKL085W, strain MDH1, stronger effect = lower value 0.977 | S. cerevisiae deletion strains, locus YKL160W, strain elf1, stronger effect = lower value 1.02 | S. cerevisiae deletion strains, locus YKL190W, strain CNB1, stronger effect = lower value 0.981 | S. cerevisiae deletion strains, locus YKR001C, strain vps1, stronger effect = lower value 1.01 | S. cerevisiae deletion strains, locus YKR026C, strain gcn3, stronger effect = lower value 0.985 | S. cerevisiae deletion strains, locus YKR091W, strain srl3, stronger effect = lower value 0.982 | S. cerevisiae deletion strains, locus YLL001W, strain dnm1, stronger effect = lower value 0.979 | S. cerevisiae deletion strains, locus YLL026W, stronger effect = lower value 0.983 | S. cerevisiae deletion strains, locus YLL041C, strain sdh2, stronger effect = lower value 0.982 | S. cerevisiae deletion strains, locus YLR027C, strain aat2, stronger effect = lower value 0.982 | S. cerevisiae deletion strains, locus YLR039C, strain RIC1, stronger effect = lower value 1 | S. cerevisiae deletion strains, locus YLR058C, strain SHM2, stronger effect = lower value 0.991 | S. cerevisiae deletion strains, locus YLR102C, strain apc9, stronger effect = lower value 0.991 | S. cerevisiae deletion strains, locus YLR113W, strain HOG1, stronger effect = lower value 0.999 | S. cerevisiae deletion strains, locus YLR221C, strain rsa3, stronger effect = lower value 1.01 | S. cerevisiae deletion strains, locus YLR258W, strain gsy2, stronger effect = lower value 0.97 | S. cerevisiae deletion strains, locus YLR262C, strain YPT6 (second series), stronger effect = lower value 0.965 | S. cerevisiae deletion strains, locus YLR262C, strain YPT6, stronger effect = lower value 0.957 | S. cerevisiae deletion strains, locus YLR268W, strain sec22, stronger effect = lower value 0.976 | S. cerevisiae deletion strains, locus YLR320W, strain mms22, stronger effect = lower value 0.954 | S. cerevisiae deletion strains, locus YLR330W, strain CHS5, stronger effect = lower value 0.99 | S. cerevisiae deletion strains, locus YLR342W, strain FKS1 (second series), stronger effect = lower value 1.05 | S. cerevisiae deletion strains, locus YLR342W, strain FKS1, stronger effect = lower value 0.98 | S. cerevisiae deletion strains, locus YLR357W, strain rsc2, stronger effect = lower value 0.985 | S. cerevisiae deletion strains, locus YLR370C, strain arc18, stronger effect = lower value 0.991 | S. cerevisiae deletion strains, locus YLR371W, strain rom2, stronger effect = lower value 1 | S. cerevisiae deletion strains, locus YLR384C, strain iki3, stronger effect = lower value 0.982 | S. cerevisiae deletion strains, locus YLR418C, strain cdc73, stronger effect = lower value 0.972 | S. cerevisiae deletion strains, locus YML016C, strain PPZ1, stronger effect = lower value 0.992 | S. cerevisiae deletion strains, locus YML032C, strain rad52, stronger effect = lower value 0.967 | S. cerevisiae deletion strains, locus YML120C, strain ndi1, stronger effect = lower value 1 | S. cerevisiae deletion strains, locus YML124C, strain tub3, stronger effect = lower value 0.983 | S. cerevisiae deletion strains, locus YMR058W, strain fet3, stronger effect = lower value 0.976 | S. cerevisiae deletion strains, locus YMR078C, strain ctf18, stronger effect = lower value 0.985 | S. cerevisiae deletion strains, locus YMR125W, strain sto1, stronger effect = lower value 0.962 | S. cerevisiae deletion strains, locus YMR129W, stronger effect = lower value 0.961 | S. cerevisiae deletion strains, locus YMR205C, strain PFK2, stronger effect = lower value 0.928 | S. cerevisiae deletion strains, locus YMR223W, strain ubp8, stronger effect = lower value 1.04 | S. cerevisiae deletion strains, locus YMR231W, strain pep5, stronger effect = lower value 0.995 | S. cerevisiae deletion strains, locus YMR263W, strain SAP30, stronger effect = lower value 0.976 | S. cerevisiae deletion strains, locus YMR307W, strain GAS1, stronger effect = lower value 1 | S. cerevisiae deletion strains, locus YNL067W, strain RPL9B, stronger effect = lower value 0.959 | S. cerevisiae deletion strains, locus YNL071W, strain lat1, stronger effect = lower value 0.985 | S. cerevisiae deletion strains, locus YNL128W, strain TEP1, stronger effect = lower value 0.971 | S. cerevisiae deletion strains, locus YNL153C, strain GIM3, stronger effect = lower value 0.986 | S. cerevisiae deletion strains, locus YNL183C, strain NPR1, stronger effect = lower value 0.948 | S. cerevisiae deletion strains, locus YNL209W, strain ssb2, stronger effect = lower value 0.989 | S. cerevisiae deletion strains, locus YNL233W, strain BNI4, stronger effect = lower value 0.997 | S. cerevisiae deletion strains, locus YNL248C, strain rpa49, stronger effect = lower value 1.01 | S. cerevisiae deletion strains, locus YNL250W, strain rad50, stronger effect = lower value 0.987 | S. cerevisiae deletion strains, locus YNL271C, strain bni1, stronger effect = lower value 0.976 | S. cerevisiae deletion strains, locus YNL298W, strain CLA4, stronger effect = lower value 0.979 | S. cerevisiae deletion strains, locus YNL307C, strain MCK1, stronger effect = lower value 0.995 | S. cerevisiae deletion strains, locus YNL322C, strain KRE1 (second series), stronger effect = lower value 0.996 | S. cerevisiae deletion strains, locus YNL322C, strain KRE1, stronger effect = lower value 0.956 | S. cerevisiae deletion strains, locus YNR049C, strain mso1, stronger effect = lower value 0.971 | S. cerevisiae deletion strains, locus YNR052C, strain pop2, stronger effect = lower value 0.989 | S. cerevisiae deletion strains, locus YOL006C, strain TOP1, stronger effect = lower value 0.991 | S. cerevisiae deletion strains, locus YOL012C, strain htz1 0.765 | S. cerevisiae deletion strains, locus YOL147C, strain pex11, stronger effect = lower value 0.992 | S. cerevisiae deletion strains, locus YOR001W, strain rrp6, stronger effect = lower value 1 | S. cerevisiae deletion strains, locus YOR061W, strain CKA2, stronger effect = lower value 0.993 | S. cerevisiae deletion strains, locus YOR069W, strain VPS5, stronger effect = lower value 0.989 | S. cerevisiae deletion strains, locus YOR070C, strain gyp1, stronger effect = lower value 0.991 | S. cerevisiae deletion strains, locus YOR080W, strain dia2, stronger effect = lower value 0.98 | S. cerevisiae deletion strains, locus YOR083W, strain WHI5, stronger effect = lower value 1.04 | S. cerevisiae deletion strains, locus YOR106W, strain vam3, stronger effect = lower value 1 | S. cerevisiae deletion strains, locus YOR136W, strain idh2, stronger effect = lower value 0.996 | S. cerevisiae deletion strains, locus YOR144C, strain elg1, stronger effect = lower value 0.991 | S. cerevisiae deletion strains, locus YOR184W, strain ser1, stronger effect = lower value 0.935 | S. cerevisiae deletion strains, locus YOR231W, strain MKK1, stronger effect = lower value 1.01 | S. cerevisiae deletion strains, locus YOR265W, strain rbl2, stronger effect = lower value 0.986 | S. cerevisiae deletion strains, locus YOR270C, strain vph1, stronger effect = lower value 0.928 | S. cerevisiae deletion strains, locus YOR290C, strain snf2, stronger effect = lower value 0.92 | S. cerevisiae deletion strains, locus YOR316C, strain cot1, stronger effect = lower value 0.969 | S. cerevisiae deletion strains, locus YPL051W, strain arl3, stronger effect = lower value 1 | S. cerevisiae deletion strains, locus YPL055C, strain LGE1, stronger effect = lower value 0.864 | S. cerevisiae deletion strains, locus YPL078C, strain atp4, stronger effect = lower value 1 | S. cerevisiae deletion strains, locus YPL106C, strain sse1, stronger effect = lower value 0.962 | S. cerevisiae deletion strains, locus YPL240C, strain hsp82, stronger effect = lower value 0.982 | S. cerevisiae deletion strains, locus YPL241C, strain CIN2, stronger effect = lower value 0.997 | S. cerevisiae deletion strains, locus YPL256C, strain CLN2, stronger effect = lower value 1.01 | S. cerevisiae deletion strains, locus YPR119W, strain clb2, stronger effect = lower value 0.977 | S. cerevisiae deletion strains, locus YPR141C, strain kar3, stronger effect = lower value 0.979 | S. cerevisiae deletion strains, locus YPR163C, strain tif3, stronger effect = lower value 0.992 | S. cerevisiae deletion strains, locus YPR167C, strain met16, stronger effect = lower value 0.977 | S. cerevisiae deletion strains, strain wtn01, stronger effect = lower value 0.977 | S. cerevisiae strains, strain wild type, stronger effect = lower value 0.984
